# AHR activator: AHR activators, primary screen, cell-based, luminescence, luciferase reporter, human; AHR-responsive luciferase reporter cells; activation, % at 5 µM; hit rate 2.5% among 320,000; AID 2796, 2010; in the data active = activation above about 47%;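 note: 0% = vehicle wells and 100% = reference agonist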
# Target sequence (P35869 whole entry, looked up): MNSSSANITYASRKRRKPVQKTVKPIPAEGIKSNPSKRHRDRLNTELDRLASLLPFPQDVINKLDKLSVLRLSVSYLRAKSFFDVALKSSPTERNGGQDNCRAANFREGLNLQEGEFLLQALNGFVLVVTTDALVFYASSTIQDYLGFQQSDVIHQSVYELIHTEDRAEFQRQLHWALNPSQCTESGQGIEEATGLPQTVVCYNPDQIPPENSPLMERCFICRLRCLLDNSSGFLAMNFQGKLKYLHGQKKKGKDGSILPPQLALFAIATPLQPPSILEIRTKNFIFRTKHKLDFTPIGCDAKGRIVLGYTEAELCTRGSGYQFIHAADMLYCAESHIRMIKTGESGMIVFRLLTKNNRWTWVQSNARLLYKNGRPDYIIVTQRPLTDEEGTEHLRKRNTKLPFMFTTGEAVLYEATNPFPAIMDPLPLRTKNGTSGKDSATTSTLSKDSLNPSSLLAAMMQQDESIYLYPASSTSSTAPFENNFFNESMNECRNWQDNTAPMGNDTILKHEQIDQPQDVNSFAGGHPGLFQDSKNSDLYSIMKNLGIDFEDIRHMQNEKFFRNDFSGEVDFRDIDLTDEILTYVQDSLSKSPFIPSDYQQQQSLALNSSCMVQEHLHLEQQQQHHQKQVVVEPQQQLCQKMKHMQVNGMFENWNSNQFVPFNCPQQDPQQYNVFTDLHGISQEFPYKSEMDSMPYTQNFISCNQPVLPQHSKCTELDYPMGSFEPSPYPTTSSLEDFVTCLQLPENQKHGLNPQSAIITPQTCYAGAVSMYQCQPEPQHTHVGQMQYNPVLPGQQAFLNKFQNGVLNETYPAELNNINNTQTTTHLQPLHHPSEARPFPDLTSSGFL
# GAA850 FXN act: FXN promoter activators, primary screen, cell-based, luciferase luminescence, HEK293 lucGAA850; HEK293 lucGAA850 FXN promoter luciferase reporter, 24 h; percent of 10 µM SAHA response; activation, % at 6 µM; hit rate 0.56% among 360,000; AID 540364, 2011;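 active = activation above the average of all compounds screened plus 3 SD, cutoff fixed separately per campaign, cut at about 7.5% in these data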;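 note: 0% = DMSO wells and 100% = 10 µM SAHA wells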
# esBAF inh: Bmi1 luciferase reporter increase in mESCs, primary screen, esBAF inhibitor project, mouse ES cells, Bmi1 luciferase knock-in, single point; 24 h; 100% = twice the neutral-well signal; reporter increase, % at 12.5 µM; hit rate 2% among 350,000; in the data active = activation above about 40%; inconclusive = no clear call, values can overlap the other calls;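 note: 0% = median of the plate's neutral control wells and 100% = double that signal; a rise in the Bmi1 reporter signal indicates esBAF inhibition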
# Wnt bcat act: Wnt/beta-catenin pathway activators, primary screen, cell-based, plate reader, single point; Wnt/beta-catenin reporter cell assay, activator; activation, % at 9.35 µM; hit rate 1.2% among 300,000; AID 743398, 2014; in the data active = activation above about 30%, passing the limit was not always enough; inconclusive = no clear call, values can overlap the other calls;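 note: 0% = neutral control wells and 100% = positive control wells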
# MITF act: activators of MITF-driven TRPM1 promoter reporter, primary screen, cell-based, SK-MEL-5, luciferase, single point; SK-MEL-5 TRPM1-promoter luciferase, 24 h; % of positive control, neutral wells = 0; activation, % at 12.5 µM; hit rate 0.75% among 300,000; AID 588334, 2011;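 active = mean activation of at least 80% with every replicate also reaching 80%; inconclusive = mean reaches 80% but some replicate falls short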;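 note: 0% = neutral control wells and 100% = parthenolide positive control wells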
# Starred values were filed as active, the others as inactive; ? = inconclusive; nt = not tested or not shown. An excerpt weighted towards active compounds, which were near 4.2% of everything screened.
SMILES,AHR activator,GAA850 FXN act,esBAF inh,Wnt bcat act,MITF act
COc1ccccc1-c1cn(CC[C@@H]2CC[C@@H](NC(=O)Cc3ccccn3)[C@@H](CO)O2)nn1,nt,nt,6.7,nt,nt
Cc1noc(C)c1-c1ccc(C(=O)NCc2ccccc2)c2occc12,nt,1.6,18.1,9.2,nt
O=C(C[C@@H]1C[C@H]2c3cc(NC(=O)NC4CCCC4)ccc3O[C@H]2[C@H](CO)O1)NCc1ccc(Oc2ccccc2)cc1,nt,nt,2.8,nt,nt
Cc1cc(C)nc(SCC(=O)c2c(N)n(C)c(=O)n(C)c2=O)n1,50.1*,3.3,-2.4,nt,15.5
O=C([C@H]1[C@H](CO)[C@H]2Cn3c(ccc(C4=CCCCC4)c3=O)[C@H]2N1Cc1nccs1)N1CCOCC1,nt,nt,1.4,nt,nt
O=C(Nc1ccc2nsnc2c1)c1cccs1,17.4,1.2,nt,9.0,-7.2
O=C(COC(=O)c1ncc(Cl)c(Cl)c1Cl)Nc1ccc(Cl)cn1,66.4*,0.4,-8.7,2.2,-26.5
COc1ccc(/C=C/C(=O)c2ccccn2)cc1,-2.5,5.1,nt,74.9*,37.6
Clc1ccc(SCc2cn3cccnc3n2)cc1,0.5,2.5,?,9.6,48.5
Cc1ccc(NC(=O)c2ccc(F)cc2)nc1,-2.5,3.7,nt,51.4*,61.1
C[C@H](CO)N1C[C@H](C)[C@@H](CN(C)C)Oc2cc(-c3ccc(F)cc3)ccc2S1(=O)=O,nt,nt,-5.4,nt,nt
Cc1nnc(NC(=O)CCNC(=O)c2ccccc2Cl)s1,0.8,0.6,nt,-1.2,-4.3
CNC(=O)C[C@@H]1CC[C@@H]2[C@@H](COc3ccc(NC(=O)c4ccccc4Cl)cc3C(=O)N2C)O1,nt,nt,3.0,nt,nt
O=C(Nc1nccs1)c1ccc2sc([C@H]3C[C@H](O)[C@@H](CO)O3)nc2c1,nt,2.4,36.6,26.9,nt
COc1cccc(-c2cc(C(=O)Nc3cccnc3)c3ccccc3n2)c1,19.3,-3.1,0.9,2.9,-6.2
Cc1ccc2c(c1)cc(CN(Cc1ccco1)C(=O)COc1ccccc1)c1nnnn12,1.3,-1.9,-2.5,-5.5,nt
O=C(COc1ccc(Cl)cc1Cl)Nc1ccc(Cl)cn1,-2.3,3.0,-6.8,12.5,95.7*
CC1=NN(c2ccccc2)C(=O)/C1=C/c1c(O)n(-c2ccc(F)c(Cl)c2)[nH]c1=O,49.4*,nt,nt,nt,nt
COc1ccccc1/C=C/C(=O)c1ccc(Cl)cc1,91.3*,2.5,13.6,nt,34.5
O=C(Nc1ccc(Cl)c(Cl)c1)N[C@@H]1CC[C@H](CCNC(=O)c2ccc(F)cc2)O[C@H]1CO,nt,nt,-3.4,nt,nt
CS(=O)(=O)Nc1ccc2c(c1)[C@H]1C[C@H](CC(=O)NCc3ccc(-c4ccccc4)cc3)O[C@@H](CO)[C@H]1O2,nt,nt,12.1,nt,nt
CC(=O)c1ccc(Nc2ccc(-c3ccccc3C)nn2)cc1,5.0,5.7,82.5*,38.7*,85.1*
CS(=O)(=O)c1ccc(C(=O)OCC(=O)NCc2cccs2)cc1[N+](=O)[O-],1.2,8.8*,11.6,-24.1,-84.2
CC(C)c1cn(CC[C@H]2CC[C@H](NS(=O)(=O)c3ccc(F)cc3)[C@@H](CO)O2)nn1,nt,nt,1.3,nt,nt
C[C@H]1CN([C@@H](C)CO)C(=O)c2cc(C#CC3CCCCC3)cnc2O[C@H]1CN(C)C(=O)Cc1ccccn1,nt,nt,1.9,nt,nt
SMILES,AHR activator,GAA850 FXN act,esBAF inh,Wnt bcat act,MITF act
COc1cc(N)ccc1NC(=O)c1cccs1,60.3*,0.2,13.6,nt,22.2
CCCC(=O)N1CCN(Cc2ccc3c(c2)OCO3)CC1,1.9,2.5,nt,nt,12.6
COc1ccc(C(=O)Nc2nc3ccccc3s2)cc1,-3.2,-2.9,-62.0,10.5,nt
O=C(Nc1ccc2nsnc2c1)N1CCCCC1,1.7,1.9,19.0,9.8,18.9
O=C(NC1CCCCCC1)c1cc2c(=O)n3ccccc3nc2s1,-11.2,3.6,45.0*,11.1,90.7*
CCOc1ccccc1Nc1cc(C)nc2ccc(C)cc12,47.6*,-1.6,nt,-0.3,nt
Cc1cc(C)nc(/N=C(\N)Nc2ccc3c(c2)OCCO3)n1,72.2*,-3.1,nt,2.3,-3.9
CN(C)c1cccc(C(=O)Nc2nnc(Cc3ccccc3)s2)c1,54.4*,0.1,30.6,4.9,42.1
O=C(O)CN1C(=O)/C(=C\c2cc(Br)ccc2OCc2ccccc2Cl)SC1=S,35.5,0.1,11.0,-1.6,-10.6
COC(=O)/C(=C\Nc1ccccc1N)c1ncc(C(F)(F)F)cc1Cl,69.4*,2.4,38.2,nt,-6.4
CCNC(=O)[C@@H]1[C@@H](CO)[C@@H]2Cn3c(ccc(-c4cncnc4)c3=O)[C@@H]2N1Cc1ccc2c(c1)OCO2,nt,nt,2.8,nt,nt
CCCC(=O)NC(=S)Nc1cccc(Cl)c1N1CCCCC1,4.6,2.6,4.3,nt,-11.5
COc1ccc(/C=C/C(=O)Nc2cccc(S(=O)(=O)NC3=NCCCCC3)c2)cc1,-1.0,5.5,35.7,-2.6,55.0
C(=N\Nc1nc2ccccc2[nH]1)/c1ccc2c(c1)OCCO2,-2.9,-3.5,nt,34.7*,nt
CN(C)C=NC(=O)c1cc(C(=O)c2ccccc2Cl)c[nH]1,-0.3,0.0,nt,-0.9,-9.6
CCC(C)Sc1cc(C(F)(F)F)c(C(=O)Nc2ccc(Cl)cc2)cn1 (configuration not stated),58.5*,-0.7,-3.2,0.3,7.2
Cc1ccc2nc(C)/c(=N\O)c(C)nc2c1,13.6,2.9,54.9*,nt,24.0
O=[N+]([O-])c1nn(-c2ccc3c(c2)OCCO3)n(O)c1=NCc1ccc(F)cc1,24.2,1.6,nt,nt,-7.8
C[C@@H]1CN([C@H](C)CO)C(=O)Cc2cc(NC(=O)CCN3CCOCC3)ccc2O[C@H]1CN(C)S(=O)(=O)c1ccc(Cl)cc1,nt,nt,-5.6,nt,nt
O=C(CCc1ccccc1)Nc1ccc2c(c1)OCCO2,22.2,-1.3,27.1,16.0,71.0
CC(C)NC(=O)N(C)C[C@@H]1OCCCC[C@H](C)Oc2ccc(NC(=O)Nc3ccc4c(c3)OCO4)cc2C(=O)N([C@H](C)CO)C[C@@H]1C,nt,nt,48.5*,nt,nt
O=C(Nc1ccc(F)c(Cl)c1)c1cc(C2CCCN(C(=O)CCc3ccccc3)C2)on1 (configuration not stated),nt,1.5,46.9*,26.0,nt
O=C(Nc1ccc(N2CCOCC2)nc1)c1ccccc1Cl,-5.2,4.6,44.7*,21.2,54.3
C=CCSc1n[nH]c(-c2ccc(OC)cc2)n1,11.4,2.5,53.5*,nt,101.5*
Cc1ccc(S(=O)(=O)N2CCCC(C(=O)Nc3ccc(NC(=O)c4ccccn4)cc3)C2)cc1 (configuration not stated),0.8,1.6,26.0,60.5*,36.9
SMILES,AHR activator,GAA850 FXN act,esBAF inh,Wnt bcat act,MITF act
CCOc1cccc(C(=O)Nc2cccc(C(=O)NCC(C)C)c2)c1,71.1*,0.0,nt,-2.2,2.8
NC(=O)c1ccccc1N/C=C/C(=O)c1ccccc1,7.3,4.5,-12.9,48.4*,nt
Cc1ccc(CSc2nc3ccncc3n2CC(=O)Nc2cc(C)cc(C)c2)cc1,0.8,4.5,48.4*,-0.4,34.9
C[C@@H]1CN([C@@H](C)CO)C(=O)c2cc(-c3ccncc3)cnc2O[C@H]1CN(C)Cc1cccnc1,nt,nt,-10.8,nt,nt
CN1c2ccc(-c3cccc(C#N)c3)cc2[C@H]2[C@H](CCN2S(=O)(=O)c2ccccc2F)[C@H]1CO,nt,nt,-7.1,nt,nt
CCSc1nsc(NC(=O)Nc2ccccc2F)n1,78.2*,3.1,36.1,6.5,13.5

# Screening results: PubChem, several laboratories
